About 14,000 (4.5%) of roughly 310,000 compounds showed an effect of 50% or more. The effect is printed as a negative number. What follows is part of a selection rich in strong results, with near analogues and random picks from the rest.
molecular target: human ether-à-go-go-related gene (hERG) potassium channel (human, UniProt Q12809); assay: primary screen, population patch clamp on CHO cells stably expressing hERG; higher = less effect of the substance
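Further: peak tail current of the secondary pulse compared with the same well before compound.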

Sequence of human ether-à-go-go-related gene (hERG) potassium channel (Q12809 whole entry, looked up): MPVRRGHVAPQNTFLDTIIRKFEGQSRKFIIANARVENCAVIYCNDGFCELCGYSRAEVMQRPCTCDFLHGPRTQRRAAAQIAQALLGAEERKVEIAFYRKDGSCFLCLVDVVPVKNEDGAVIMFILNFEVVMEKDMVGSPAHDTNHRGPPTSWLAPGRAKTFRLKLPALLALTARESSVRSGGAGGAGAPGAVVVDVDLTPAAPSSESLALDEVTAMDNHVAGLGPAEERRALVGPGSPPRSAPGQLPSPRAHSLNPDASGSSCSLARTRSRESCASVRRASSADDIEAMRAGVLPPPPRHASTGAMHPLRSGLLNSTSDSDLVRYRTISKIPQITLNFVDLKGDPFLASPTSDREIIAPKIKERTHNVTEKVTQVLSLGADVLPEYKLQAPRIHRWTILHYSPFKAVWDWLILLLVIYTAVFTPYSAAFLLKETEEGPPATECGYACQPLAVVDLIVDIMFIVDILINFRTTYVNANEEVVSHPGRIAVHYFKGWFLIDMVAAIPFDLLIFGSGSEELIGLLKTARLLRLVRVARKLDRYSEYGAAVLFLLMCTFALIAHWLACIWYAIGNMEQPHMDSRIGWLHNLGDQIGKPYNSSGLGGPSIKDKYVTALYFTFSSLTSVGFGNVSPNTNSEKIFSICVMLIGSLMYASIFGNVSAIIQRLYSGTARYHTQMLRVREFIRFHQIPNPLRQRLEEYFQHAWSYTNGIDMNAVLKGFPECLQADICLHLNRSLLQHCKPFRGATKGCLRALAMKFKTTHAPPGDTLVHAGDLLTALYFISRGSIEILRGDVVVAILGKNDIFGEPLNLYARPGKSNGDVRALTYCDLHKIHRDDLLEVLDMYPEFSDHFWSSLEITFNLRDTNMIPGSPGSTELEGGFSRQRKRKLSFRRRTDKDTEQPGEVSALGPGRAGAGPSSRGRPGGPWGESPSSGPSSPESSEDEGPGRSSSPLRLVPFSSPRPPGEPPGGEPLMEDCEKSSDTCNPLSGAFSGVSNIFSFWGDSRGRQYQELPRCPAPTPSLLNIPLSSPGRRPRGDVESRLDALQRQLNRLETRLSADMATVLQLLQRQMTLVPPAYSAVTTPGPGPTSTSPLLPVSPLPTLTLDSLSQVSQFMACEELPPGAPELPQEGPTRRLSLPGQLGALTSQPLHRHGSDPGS

Row | SMILES | hERG current change (%, negative = inhibition) at 10uM
1 | COc1ccc(OC)c(NC(=O)CCc2nnc3ccc(NCc4ccco4)nn23)c1 | -15.2%
2 | CCOC(=O)C1CCN(C(=O)COC(=O)c2ccccc2C(=O)c2ccc(Cl)cc2)CC1 | -50.4%
3 | CC(C)(O)C#Cc1ccc(CN2CCCC(CO)(Cc3cccc(Cl)c3)C2)cc1 (stereo not drawn) | -6.28%
4 | O=S(=O)(Nc1ccc(F)cc1)N1CCCCCC1 | -15.6%
5 | CCOC(=O)C1(CCc2ccccc2)CCN(C(=O)CCc2cnccn2)CC1 | -66.5%
6 | CC1CC(C)CN(C(=S)SCc2nc(N)nc(Nc3ccccc3)n2)C1 (stereo not drawn) | -6.04%
7 | COc1ccccc1Nc1nc(N)nc(CN2CCOCC2)n1 | 10.1%
8 | Clc1ccc(OCCCn2ccnc2)c(Br)c1.O=C(O)C(=O)O | -18.6%
9 | Cc1c(CCOC(=O)C23CC4CC(CC(C4)C2)C3)sc[n+]1Cc1ccccc1.[Cl-] | -8.89%
10 | Cc1c(C=C2C(=O)N(C)C(=S)N(C)C2=O)c2ccccc2n1CC(=O)NCC1CCCO1 (stereo not drawn) | 4.95%
11 | CC(=O)NC(=O)COC(=O)c1ccc2ncsc2c1 | 18.5%
12 | O=C(NC(NC1CCS(=O)(=O)C1)C(=O)c1cccs1)c1ccccc1 (stereo not drawn) | -1.01%
13 | Cc1ccc(CCNC(=O)CN2C(=O)COc3ccc(S(=O)(=O)N4CCC(C)CC4)cc32)cc1 | 8.66%
14 | CCOCCCn1c(=O)c(NC(=O)c2ccc(OCC)cc2)c2n(c1=S)CCCCC2 | -27.8%
15 | NC(=O)CC(NC(=O)c1cccc(Br)c1)c1ccc(NC2CCC2)c([N+](=O)[O-])c1 (stereo not drawn) | -59.8%
16 | CCN(C(=O)COC(=O)c1cc(S(=O)(=O)Nc2c(C)n(C)n(-c3ccccc3)c2=O)ccc1Cl)C1CCCCC1 | -49.9%
17 | Cc1nnc(SCC(=O)Nc2ccc(N3CCOCC3)cc2)o1 | 10.3%
18 | COc1cccc(NC(=S)NNC(=O)c2ccccc2OC(F)F)c1 | 12.3%
19 | COc1ccc(-n2c(-c3ccc(Br)cc3)nc(=S)c3c2CCCC3)cc1 | -1.32%
20 | Cc1ccccc1NC(NC(=O)OCCn1c([N+](=O)[O-])cnc1C)C(Cl)(Cl)Cl (stereo not drawn) | 2.42%
21 | Cc1cccc(OCC(=O)Nc2ccccc2N2CCN(C)CC2)c1 | -51.2%

Row | SMILES | hERG current change (%, negative = inhibition) at 10uM
22 | Cc1ccc(OCCCCCCN2CCNCC2)c(Br)c1.O=C(O)C(=O)O | -30.3%
23 | O=C(Nc1ccnn1C1CCN(Cc2c[nH]c3ccccc23)CC1)c1ccccc1 | -44.7%
24 | O=C(CCC1CCCN(c2ncccn2)C1)N1CCN(c2ccccn2)CC1 (stereo not drawn) | -23%
25 | Cc1cc(C)n2nc(C(=O)Nc3cccc(S(=O)(=O)N(C)c4ccccc4)c3)nc2n1 | -68.3%
26 | Cc1nn(Cc2ccc(Cl)cc2)c(C)c1NC(=O)CCCn1nc([N+](=O)[O-])c(Cl)c1C | -64%
27 | Cc1oc2c(c(C)cc3oc(=O)c(CC(=O)N[C@@H](CC(C)C)C(=O)O)c(C)c32)c1C | 15.8%
28 | CN(/N=C/c1c[nH]c2ccccc12)c1cnn(-c2ccc(F)c(Cl)c2)c(=O)c1Cl | -5.66%
29 | CCC(=O)c1ccc(OCC(=O)OCC(=O)N2CCc3ccccc3C2)cc1 | -24.8%
30 | CCOC(=O)c1ccc(CNC(=O)CCC(=O)O)cc1 | 4.15%
31 | Cc1ccccc1NC(=O)Cn1c(=O)sc2ccccc21 | -0.661%
32 | Cc1ccc(Cl)cc1NC(=O)CN1CCN(S(=O)(=O)N2CCOCC2)CC1 | -64.3%
33 | Cc1ccc(C)c(NC(=O)c2cccc(Oc3ccc([N+](=O)[O-])cc3Cl)c2)c1 | -4.21%
34 | COc1cc(OC)cc(C(=O)Oc2c(CN3CCOCC3)cc(Cl)c3cccnc23)c1 | -15.5%
35 | COc1ccc(S(=O)(=O)N2CCN(c3ccccn3)CC2)cc1OC | -12%
36 | Cc1cc(C)c2nc(N3CCN(C(=O)c4cccs4)CC3)sc2c1 | 0.575%
37 | CC1(C)NC(C(=O)O)Cc2c1[nH]c1ccccc21 (stereo not drawn) | 3.65%
38 | COc1ccc2[nH]c(=O)c(CN(CCCN(C)C)C(=O)Nc3ccccc3)cc2c1 | -29.2%
39 | COc1ccc(OCCSc2nnc(CCNC(=O)c3ccc(OC)cc3)n2C)cc1 | -6.83%
40 | CCSc1ccccc1C(=O)N1CCN(c2ccc([N+](=O)[O-])cc2)CC1 | -79.4%
41 | COc1cccc(CN2CC(C(=O)N(C)Cc3ccnc4ccccc34)CCC2=O)c1 (stereo not drawn) | -10.2%
42 | O=C(CCN1C(=O)c2ccccc2C1=O)N1CCC(c2ccccc2)C1 (stereo not drawn) | -43%

Row | SMILES | hERG current change (%, negative = inhibition) at 10uM
43 | CCOC(=O)C1(CCC(C)C)CC(CSc2nc3ccccc3[nH]2)OC1=O (stereo not drawn) | -25.2%
44 | CCN1CCN(c2cc(C)c3cc(NC(=S)N(CC)CC)ccc3n2)CC1 | -43.9%
45 | CCOC(=O)C1(CCc2ccccc2)CCN(Cc2ccc(OC)cc2)CC1 | -77.5%
46 | O=C(c1ccc(F)cc1)N1CCC(n2nnc3ccccc32)CC1 | -33.3%
47 | NC(=O)C1(N2CCCCC2)CCN(C(=O)c2ccc(C#CC3(O)CCCCC3)cc2)CC1 | -6.21%
48 | COc1ccc(S(=O)(=O)Cc2ccc(C(=O)N3CCCC3)o2)cc1 | 1.74%
49 | Cl.OCCNc1nc(Nc2ccc(Br)cc2)nc2ccccc12 | -36.3%
50 | N#CCCn1cc(C(=O)Nc2ccccc2Br)c(-c2ccc([N+](=O)[O-])cc2)n1 | -46.9%
51 | COc1ccccc1Nc1nc(N)nc(CN2CCCCCC2)n1 | -57.7%
52 | Cc1cnc(C(=O)NC2CC(C)(C)Cc3c2cnn3-c2cccc(F)c2)cn1 (stereo not drawn) | -33.5%
53 | O=C(O)CCC(=O)N(Cc1cccs1)Cc1cccs1 | -2.07%
54 | Cc1ccc(Sc2ccc(S(=O)(=O)Nc3ccc(CC(=O)O)cc3)cc2)cc1C | 3.13%
55 | CCCCCNCc1ccc(OCc2ccc(Cl)nc2)c(OC)c1 | -45.8%
56 | CC(=O)c1ccc(-n2nncc2-c2ccc([N+](=O)[O-])cc2)cc1 | -53.3%
57 | COc1ccc(-c2nc(-c3ccccc3)ncc2S(C)(=O)=O)cc1 | 13%
58 | COc1ccc(-c2cc3nc(C)cc(NCCO)n3n2)cc1 | -33.6%
59 | CC(CN(C)Cc1nc(Cc2cccc(C(F)(F)F)c2)no1)CN1CCCC1 (stereo not drawn) | -63.2%
60 | Cc1csc(-c2cnn(-c3ccccc3)c2NC(=O)c2cccc(C(F)(F)F)c2)n1 | 9.98%
61 | CCC(C)Nc1nc(-c2cccc(OC)c2O)nc2ccccc12 (stereo not drawn) | -5.73%
62 | O=C(OCC#Cc1c(COC(=O)c2ccccc2)nnn1Cc1ccccc1)c1ccccc1 | 5.67%
63 | COCCNC(=O)C1CC2Cn3c(nc4cc(C)c(C)cc43)C2N1C (stereo not drawn) | 8.23%

Row | SMILES | hERG current change (%, negative = inhibition) at 10uM
64 | CCOCCCNC(C(=O)Nc1ccc(OC)c(Cl)c1)c1ccccc1 (stereo not drawn) | -35.1%
65 | Cc1ccc(NC(=O)CCN2C(=O)C3CC=CCC3C2=O)cc1Cl (stereo not drawn) | -10.9%
66 | CCC(C)(C)C1CCC2(CC1)NC(=O)N(CC(=O)NCCc1c[nH]c3ccccc13)C2=O (stereo not drawn) | -20.3%
67 | Cc1ccc(C)c(C(=O)COC(=O)Cn2[nH]c(=O)c3ccccc3c2=O)c1 | 5.51%
68 | COCC1CCCN(Cc2cn(-c3ccccc3)nc2-c2ccc3c(c2)OCO3)C1 (stereo not drawn) | -65.7%
69 | O=C(OCC(=O)N1CCN(C(=O)c2ccco2)CC1)c1cc(-c2ccccc2)nc2ccccc12 | -60.3%
70 | CN(C)CCNc1oc(COc2cccc(Cl)c2)nc1C#N | -16.1%
71 | Cc1c(C)c2ccc(OCC(=O)N3CCC(C(=O)O)CC3)cc2oc1=O | -6.41%
72 | NS(=O)(=O)c1ccc(CCNc2nc(CN3CCOCC3)nc3sc4c(c23)CCC4)cc1 | -31.2%
73 | CNC(=S)N/N=C/c1cn(Cc2ccc(F)cc2)c2ccccc12 | -4.59%
74 | CCOC(=O)N1CCC(N2CCN(c3cc(C)ccc3C)CC2)CC1 | -51.2%
75 | O=C(NO)c1ccc(OC(F)F)cc1 | 7.91%
76 | COc1ccc(OC)c(CNC(=O)CCn2c(=O)c3cccn3c3ccc(F)cc32)c1 | -62.2%
77 | Cc1cc(Cn2nc(C(=O)NCc3cccc(Br)c3)cc2-c2ccccc2)on1 | -20.3%
78 | CN(C)S(=O)(=O)c1ccc2c(c1)C(CC(=O)O)NC2=O (stereo not drawn) | 6.72%
79 | O=c1c2ccccc2nnn1-c1ccc(Br)cc1 | 12%
80 | CCOC(=O)c1ccc(Oc2nc(OC)nc(N(C)C)n2)cc1 | 6.27%
81 | CCOC(=O)N1CCC(NS(=O)(=O)c2ccc(C#N)cc2)CC1 | -2.64%
82 | O=C(CCCN1C(=O)c2ccccc2C1=O)Nc1ccc(S(=O)(=O)N2CCCCC2)cc1 | -28.8%
83 | Cn1nnnc1SCC(=O)N1CCN(c2ccccc2)CC1 | 12.4%
84 | CN(C)c1ccc(C=Nc2cnn(C)c2C(N)=O)cc1 | 0.759%

— PMC4336329 (PLoS ONE, 2015)
